Source: PubChem BioAssay
Results filed as inconclusive are left out. Calls of active or inactive are those of the source.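 How the source made its calls, unless noted: active means percent response above a set limit, the screen-wide mean plus 3 SD (cut at about 130% in these data); inactive means the rest.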

Legend:
[1] = rapamycin-like changes in RPL19A-GFP expression – cell-based, S. cerevisiae, multiplex flow cytometry, primary screen (AID 1862; in the data active means percent of DMSO control GFP below about 86%;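 further: lower values mimic rapamycin by blocking the RPL19A rise seen in DMSO cells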); details: S. cerevisiae RPL19A-GFP strain, flow cytometry fluorescence, 3 h; at 10 µM; stronger effect = lower value
[2] = TOR pathway GLN3 branch reporter MEP2-GFP changes – S. cerevisiae, multiplex flow cytometry, primary screen (AID 1867;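 active means GFP response, as percent of the DMSO control, above the screen-wide mean plus 3 SD, about 139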;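 further: median GFP channel fluorescence of barcode-gated MEP2-GFP cells measured by flow cytometry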); details: S. cerevisiae MEP2-GFP strain, 3 h, at 10 µM, stronger effect = higher value, 100% means same as DMSO wells
[3] = TOR pathway RTG branch CIT2 reporter changes – S. cerevisiae, GFP fusion, multiplex flow cytometry, primary screen (AID 1870);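 further: barcoded CIT2-GFP strain pooled with four other GFP strains with rapamycin as positive control; median GFP fluorescence per well over plate mean of DMSO wells so 100% = DMSO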; details: S. cerevisiae CIT2-GFP expression, 3 h, at 10 µM, stronger effect = higher value
[4] = TOR pathway LAP4-GFP level changes – S. cerevisiae, multiplex flow cytometry, primary screen (AID 1873;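 active means GFP signal, as percent of the solvent control, above the screen mean plus 3 SD, about 149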); details: S. cerevisiae LAP4-GFP expression, 3 h, at 10 µM, stronger effect = higher value
[5] = yeast AGP1-GFP level changes, GLN3 branch – cell-based, multiplex flow cytometry, S. cerevisiae, primary screen (AID 1887;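 active means GFP signal above the screen-wide mean plus 3 SD, that is over about 124.5% of the solvent control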;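 further: AGP1-GFP fusion strain of S. cerevisiae within a five-strain barcoded multiplex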); details: 3 h, at 10 µM, stronger effect = higher value
[6] = reduced mouse 2C T cell binding to pMHC/ICAM-1 vesicles – MLPCN validation set, flow cytometry, LFA-1/ICAM-1 modulator project, pilot screen (AID 2523;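 active means response below a set limit, under 55% cells CD8-positive and vesicle-bound, and CD8 cells' 90th-percentile brightness under 279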;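 on vesicle binding response: mean PE anti-B7-1 fluorescence of CD8+ cells relative to row control; 100% = QL9-loaded vesicles with DMSO vehicle in the same plate row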); details: 2C mouse CD8+ T cells, at 7 µM, stronger effect = lower value; double positive events: measured here: CD8+/vesicle+ event percentage
[7] = molecular target: Integrin beta-1 (Homo sapiens) + Integrin alpha-4 (Homo sapiens) (UniProt P13612+P05556); test: alpha4beta1 integrin LIBS antibody binding reduction – U937 cells, HUTS-21 mAb, flow cytometry, validation set, VLA-4 allosteric modulator project, pilot screen (AID 2674;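 active means inhibition above 50%, about 3 SD of the validation set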;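 further: antibody binding induced by the VLA-4 ligand LDV present at three times its Kd; 0% = LDV ligand with antibody and no compound and 100% = antibody without LDV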); details: HUTS-21 LIBS mAb binding, at 6.7 µM, stronger effect = higher value, binding induced by LDV ligand
[8] = calorie-restriction mimetic ROS inhibitors, yeast – validation compound set, pilot screen (AID 2706;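 active means superoxide response below 65% of plate, a cut near 3 SD across the whole screen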;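 further: yeast exposed to compound for one week at 30 degrees C before staining; 100% = mean of all compound wells on the same plate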); details: S. cerevisiae aging, superoxide DHE fluorescence; at 10 µM; stronger effect = lower value
[9] = molecular target: Beta-adrenergic receptor kinase 1 (Homo sapiens) (UniProt P25098); test: GRK2 binders displacing RNA aptamer, biochemical, validation, human GRK2, bead flow cytometry (AID 488806;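 active means aptamer binding inhibition above 30%, about 3 SD of noise from non-fluorescent compounds; inactive means inhibition at or below 30%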); details: bead-bound GRK2, FAM-aptamer displacement, at 10 µM, stronger effect = higher value
[10] = molecular target: Beta-2 adrenergic receptor (Homo sapiens) (UniProt P07550); test: agonist-induced loss of surface beta2AR – cell-based, FAP fluorogen, flow cytometry, validation set, pilot screen (AID 504459;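 active means percent response above 42, roughly 3 SD of non-fluorescent test compounds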;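 further: agonist-driven loss of surface beta2AR via internalization measured by FAP dye flow cytometry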); details: Am2.2-beta2AR cells, at 10 µM, stronger effect = higher value
[11] = molecular target: AP-2 complex subunit beta (Homo sapiens) (UniProt P63010); test: beta-arrestin/AP2 interaction blockers – biochemical, validation set, GST-AP2 beads, flow cytometry, pilot screen (AID 504541;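 active means inhibition above 54%, about 3 SD of non-fluorescent compounds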;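 further: AP2 carries R879A mutation and is captured from E. coli lysate; bead-bound FITC arrestin peptide fluorescence measuring arrestin peptide binding to AP2; 0% = DMSO wells and 100% = excess unlabeled arrestin peptide control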); details: FITC arrestin peptide, at 10 µM, stronger effect = higher value, AP2 beta2 appendage fragment, R879A mutant
[12] = cytosolic pH regulators acting via V-ATPase – S. cerevisiae, pHLuorin, HTS validation (AID 504600; in the data active means response above about 15%;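 further: plate controls were DMSO for no effect and reference compound for full effect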); details: V-ATPase proton transport, at 10 µM, stronger effect = higher value
[13] = test system: anti-desmoglein-3 scFv antibody binding to human DSG3; test: blockers of pathogenic pemphigus antibody–desmoglein-3 binding – biochemical, validation compound set, bead-based, flow cytometry, pilot screen (AID 588368;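 active means binding below the plate cutoff, the plate median minus 3 SD, with a reading above zero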;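 further: signal is the median channel fluorescence of bead-bound GFP antibody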); details: Protein G beads, DSG3-Fc, scFv-GFP binding, at 10 µM, stronger effect = lower value
[14] = Nile Red efflux blockade in pump-expressing yeast – validation compound set, multiplex, phenotypic, pilot screen (AID 588506;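 active means efflux inhibition above 0.42, the validation set average plus 4 SD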;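 further: Nile Red retained in cells so higher fluorescence means more efflux inhibition; 0 = negative control wells and 1 = enniatin B 25 µM full block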); details: S. cerevisiae pump-expressing triplex, Nile Red efflux flow cytometry; at 10 µM; stronger effect = higher value; the pumps come from Candida albicans
[15] = molecular target: ATP-binding cassette sub-family B member 6 (Homo sapiens) (UniProt Q9NP58); test: blockers of ABCB6-driven porphyrin uptake – K562-ABCB6 cells, flow cytometry, validation set, pilot screen (AID 588550;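 active means inhibition above the screen-wide mean plus 3 SD, about 51%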;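 further: 0% = DMSO wells and 100% = benzethonium chloride 70 µM positive control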); details: K562-ABCB6 porphyrin accumulation, 1 h, at 10 µM, stronger effect = higher value
[16] = AML differentiation inducers, ER-HoxA9 marrow cells – cell-based, GFP/MAC1 double positive, flow cytometry, validation set, primary screen (AID 588685;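 active means differentiation response of at least 50%, scaled between solvent and reference control, from cells with both markers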;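 further: compound exposure lasts four days before antibody staining and flow analysis; 0% = DMSO wells and 100% = 5 µM fulvestrant positive control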); details: stronger effect = higher value, normalized: vehicle 0, fulvestrant 100

Beta-adrenergic receptor kinase 1 (Homo sapiens), sequence (P25098 whole entry, looked up): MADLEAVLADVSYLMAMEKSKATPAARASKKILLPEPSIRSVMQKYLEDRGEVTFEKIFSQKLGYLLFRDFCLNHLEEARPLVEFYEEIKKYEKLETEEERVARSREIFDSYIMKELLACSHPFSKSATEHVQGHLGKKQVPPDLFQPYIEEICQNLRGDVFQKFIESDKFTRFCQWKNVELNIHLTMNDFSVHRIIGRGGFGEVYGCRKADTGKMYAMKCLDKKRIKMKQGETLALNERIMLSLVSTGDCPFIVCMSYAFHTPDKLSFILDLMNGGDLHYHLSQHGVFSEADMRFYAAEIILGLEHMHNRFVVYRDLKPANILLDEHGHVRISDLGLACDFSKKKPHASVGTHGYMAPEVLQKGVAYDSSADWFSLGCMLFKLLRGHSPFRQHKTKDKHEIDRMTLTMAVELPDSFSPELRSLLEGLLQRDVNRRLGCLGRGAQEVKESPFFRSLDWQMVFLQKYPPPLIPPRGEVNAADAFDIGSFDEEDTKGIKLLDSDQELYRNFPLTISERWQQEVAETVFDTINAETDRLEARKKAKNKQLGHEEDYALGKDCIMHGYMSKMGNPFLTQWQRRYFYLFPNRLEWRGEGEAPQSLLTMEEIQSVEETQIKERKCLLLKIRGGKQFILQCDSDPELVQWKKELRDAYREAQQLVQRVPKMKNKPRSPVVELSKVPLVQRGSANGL
Integrin beta-1 (Homo sapiens) + Integrin alpha-4 (Homo sapiens), sequence (P05556 whole entry, looked up): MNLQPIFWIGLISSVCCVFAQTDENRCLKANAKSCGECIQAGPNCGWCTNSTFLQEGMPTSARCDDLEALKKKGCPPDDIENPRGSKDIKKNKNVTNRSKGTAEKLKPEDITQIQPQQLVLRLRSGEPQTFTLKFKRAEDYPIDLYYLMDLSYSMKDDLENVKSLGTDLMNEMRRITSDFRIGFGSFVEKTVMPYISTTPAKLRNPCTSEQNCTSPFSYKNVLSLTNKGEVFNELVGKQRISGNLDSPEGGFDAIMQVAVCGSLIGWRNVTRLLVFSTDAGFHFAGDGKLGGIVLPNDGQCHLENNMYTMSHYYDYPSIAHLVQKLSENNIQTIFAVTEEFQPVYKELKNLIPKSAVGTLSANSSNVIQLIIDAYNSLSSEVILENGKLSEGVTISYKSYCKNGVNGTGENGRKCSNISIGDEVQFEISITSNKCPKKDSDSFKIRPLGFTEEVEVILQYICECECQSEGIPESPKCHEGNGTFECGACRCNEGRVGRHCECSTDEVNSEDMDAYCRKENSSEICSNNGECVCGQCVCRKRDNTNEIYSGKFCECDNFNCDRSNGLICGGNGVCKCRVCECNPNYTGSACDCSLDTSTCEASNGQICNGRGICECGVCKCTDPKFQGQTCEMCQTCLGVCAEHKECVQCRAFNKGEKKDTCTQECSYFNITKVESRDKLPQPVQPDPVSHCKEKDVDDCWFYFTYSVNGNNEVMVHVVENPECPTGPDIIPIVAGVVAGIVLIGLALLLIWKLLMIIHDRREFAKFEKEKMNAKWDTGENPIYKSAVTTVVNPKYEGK
Integrin beta-1 (Homo sapiens) + Integrin alpha-4 (Homo sapiens), sequence (P13612 whole entry, looked up): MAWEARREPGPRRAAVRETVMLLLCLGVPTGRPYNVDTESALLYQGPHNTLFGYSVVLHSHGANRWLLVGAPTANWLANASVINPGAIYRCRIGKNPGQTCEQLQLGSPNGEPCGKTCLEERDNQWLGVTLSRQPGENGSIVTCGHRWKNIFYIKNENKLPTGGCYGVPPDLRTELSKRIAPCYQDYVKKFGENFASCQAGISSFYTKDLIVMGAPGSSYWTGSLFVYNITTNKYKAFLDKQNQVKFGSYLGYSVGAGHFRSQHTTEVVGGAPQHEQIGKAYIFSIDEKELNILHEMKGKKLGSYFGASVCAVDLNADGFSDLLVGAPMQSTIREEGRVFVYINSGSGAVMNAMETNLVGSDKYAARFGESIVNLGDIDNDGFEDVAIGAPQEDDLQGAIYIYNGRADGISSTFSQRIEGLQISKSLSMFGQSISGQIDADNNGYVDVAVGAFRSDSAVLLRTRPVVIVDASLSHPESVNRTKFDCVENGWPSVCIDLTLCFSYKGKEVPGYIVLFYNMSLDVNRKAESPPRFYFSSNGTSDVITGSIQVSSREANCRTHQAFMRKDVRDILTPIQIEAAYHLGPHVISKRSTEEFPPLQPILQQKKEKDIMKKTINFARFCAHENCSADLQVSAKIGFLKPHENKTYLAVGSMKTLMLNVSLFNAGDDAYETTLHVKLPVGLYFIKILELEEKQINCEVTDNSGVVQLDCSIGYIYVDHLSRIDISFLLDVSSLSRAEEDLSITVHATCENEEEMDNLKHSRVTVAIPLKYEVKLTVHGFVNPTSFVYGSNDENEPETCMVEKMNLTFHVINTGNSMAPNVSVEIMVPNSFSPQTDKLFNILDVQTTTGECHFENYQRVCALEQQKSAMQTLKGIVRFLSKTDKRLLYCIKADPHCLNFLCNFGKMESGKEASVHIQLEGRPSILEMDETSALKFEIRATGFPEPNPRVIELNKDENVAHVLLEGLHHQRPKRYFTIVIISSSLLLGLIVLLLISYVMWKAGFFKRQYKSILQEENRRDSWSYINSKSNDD
ATP-binding cassette sub-family B member 6 (Homo sapiens), sequence (Q9NP58 whole entry, looked up): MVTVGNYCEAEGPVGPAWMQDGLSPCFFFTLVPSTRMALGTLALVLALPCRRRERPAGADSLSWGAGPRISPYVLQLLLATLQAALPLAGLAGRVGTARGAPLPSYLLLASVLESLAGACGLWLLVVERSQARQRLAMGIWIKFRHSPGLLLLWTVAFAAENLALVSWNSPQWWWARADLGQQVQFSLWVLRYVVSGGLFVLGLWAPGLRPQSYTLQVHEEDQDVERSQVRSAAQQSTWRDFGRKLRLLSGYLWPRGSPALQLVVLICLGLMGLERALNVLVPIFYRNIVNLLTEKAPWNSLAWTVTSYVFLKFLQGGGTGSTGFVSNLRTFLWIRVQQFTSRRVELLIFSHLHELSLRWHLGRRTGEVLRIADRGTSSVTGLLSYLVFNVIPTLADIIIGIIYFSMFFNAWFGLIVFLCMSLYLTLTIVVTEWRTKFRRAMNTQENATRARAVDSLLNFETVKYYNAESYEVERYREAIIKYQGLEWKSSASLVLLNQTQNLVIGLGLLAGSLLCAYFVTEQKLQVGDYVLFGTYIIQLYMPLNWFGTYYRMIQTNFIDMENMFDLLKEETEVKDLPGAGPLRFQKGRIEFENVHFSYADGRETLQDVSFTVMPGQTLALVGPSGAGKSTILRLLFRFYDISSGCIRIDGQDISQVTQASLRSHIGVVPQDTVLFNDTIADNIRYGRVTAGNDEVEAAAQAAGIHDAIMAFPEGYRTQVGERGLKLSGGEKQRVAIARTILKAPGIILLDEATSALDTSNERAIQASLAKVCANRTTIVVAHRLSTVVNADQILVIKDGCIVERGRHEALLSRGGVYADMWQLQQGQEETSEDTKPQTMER
AP-2 complex subunit beta (Homo sapiens), sequence (P63010 whole entry, looked up, the tested form may be a part, one chain of several): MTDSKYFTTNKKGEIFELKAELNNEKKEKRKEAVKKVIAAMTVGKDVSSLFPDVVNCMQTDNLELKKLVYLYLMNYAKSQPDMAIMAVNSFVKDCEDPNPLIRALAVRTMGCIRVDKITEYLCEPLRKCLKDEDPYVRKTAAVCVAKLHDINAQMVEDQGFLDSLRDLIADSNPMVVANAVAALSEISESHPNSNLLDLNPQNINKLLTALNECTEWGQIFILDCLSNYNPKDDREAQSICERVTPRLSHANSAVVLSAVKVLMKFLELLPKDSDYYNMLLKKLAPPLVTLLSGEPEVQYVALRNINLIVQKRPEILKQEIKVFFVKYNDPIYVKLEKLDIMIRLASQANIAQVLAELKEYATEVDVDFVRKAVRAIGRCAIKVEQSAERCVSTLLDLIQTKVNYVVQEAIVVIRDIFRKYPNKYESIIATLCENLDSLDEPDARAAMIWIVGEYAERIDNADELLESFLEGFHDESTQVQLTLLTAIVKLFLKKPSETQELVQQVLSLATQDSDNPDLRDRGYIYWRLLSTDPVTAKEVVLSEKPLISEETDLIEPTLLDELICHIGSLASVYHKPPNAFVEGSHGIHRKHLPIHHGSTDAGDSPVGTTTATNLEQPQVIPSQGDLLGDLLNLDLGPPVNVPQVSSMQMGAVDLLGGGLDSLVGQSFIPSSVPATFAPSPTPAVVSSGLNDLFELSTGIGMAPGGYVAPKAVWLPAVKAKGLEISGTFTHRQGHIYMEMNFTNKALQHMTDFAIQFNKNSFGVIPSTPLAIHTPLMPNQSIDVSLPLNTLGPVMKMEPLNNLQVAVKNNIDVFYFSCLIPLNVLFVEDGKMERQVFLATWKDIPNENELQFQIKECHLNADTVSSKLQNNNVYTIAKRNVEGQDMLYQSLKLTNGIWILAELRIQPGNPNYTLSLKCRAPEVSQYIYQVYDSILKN
Beta-2 adrenergic receptor (Homo sapiens), sequence (P07550 whole entry, looked up): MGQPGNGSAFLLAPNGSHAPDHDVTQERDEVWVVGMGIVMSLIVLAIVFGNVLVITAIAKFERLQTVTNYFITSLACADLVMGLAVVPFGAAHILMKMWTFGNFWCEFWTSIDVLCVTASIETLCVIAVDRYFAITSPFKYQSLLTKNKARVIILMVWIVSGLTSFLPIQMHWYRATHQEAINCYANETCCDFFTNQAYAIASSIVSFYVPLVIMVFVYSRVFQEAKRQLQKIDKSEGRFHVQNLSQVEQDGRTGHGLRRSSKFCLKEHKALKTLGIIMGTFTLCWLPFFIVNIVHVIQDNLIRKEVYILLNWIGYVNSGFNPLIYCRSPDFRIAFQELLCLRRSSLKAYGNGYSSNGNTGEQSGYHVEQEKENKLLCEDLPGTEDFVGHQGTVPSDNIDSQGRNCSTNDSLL

O=C(O)CCCCCN=C1CCc2ccccc2N1
inactive: percent of DMSO control GFP [1] 93% | GFP response vs DMSO [2] 132% | percent response of DMSO control [3] 101% | GFP response vs DMSO [4] 80.9% | GFP response, % of DMSO [5] 90.5% | vesicle binding response [6] 163% | inhibition [7] 10.3% | superoxide response (% of plate) [8] 118% | aptamer binding inhibition [9] 2% | response [10] -6.38% | inhibition [11] 4% | response [12] -0.07% | binding (% of control) [13] 98.7% | efflux inhibition (fraction of control) [14] 0.3 | inhibition [15] 9% | differentiation response [16] 0%
63.5%: double positive events [6]

COc1ccc2oc(-c3ccco3)cc(=O)c2c1
59.1%: double positive events [6]
inactive: percent of DMSO control GFP [1] 103% | GFP response vs DMSO [2] 92.4% | percent response of DMSO control [3] 100% | GFP response vs DMSO [4] 88% | GFP response, % of DMSO [5] 83.7% | vesicle binding response [6] 23.9% | inhibition [7] -8.9% | superoxide response (% of plate) [8] 96.6% | aptamer binding inhibition [9] 3% | response [10] -0.39% | inhibition [11] -28.7% | response [12] 2.89% | binding (% of control) [13] 100% | efflux inhibition (fraction of control) [14] -0.28 | inhibition [15] 8% | differentiation response [16] -3.4%

COc1ccc(-c2csc(-c3cccnc3)n2)cc1C
59.8%: double positive events [6]
inactive: percent of DMSO control GFP [1] 98.2% | GFP response vs DMSO [2] 111% | percent response of DMSO control [3] 91% | GFP response vs DMSO [4] 95.7% | GFP response, % of DMSO [5] 84.4% | vesicle binding response [6] 170% | inhibition [7] 0.94% | superoxide response (% of plate) [8] 102% | aptamer binding inhibition [9] 4% | response [10] 3.47% | inhibition [11] 7.91% | response [12] -1.19% | binding (% of control) [13] 102% | efflux inhibition (fraction of control) [14] 0.12 | inhibition [15] 3% | differentiation response [16] 4%

OCCN1CCN(CCCN2c3ccccc3Sc3ccc(C(F)(F)F)cc32)CC1
active: inhibition [7] 70.4%
inactive: percent of DMSO control GFP [1] 104% | GFP response vs DMSO [2] 104% | percent response of DMSO control [3] 92.5% | GFP response vs DMSO [4] 101% | GFP response, % of DMSO [5] 115% | vesicle binding response [6] 176% | superoxide response (% of plate) [8] 90.7% | aptamer binding inhibition [9] -4% | response [10] 26.4% | inhibition [11] 13.1% | response [12] 0.87% | binding (% of control) [13] 111% | efflux inhibition (fraction of control) [14] -0.04 | inhibition [15] 11% | differentiation response [16] 0.92%
62.1%: double positive events [6]

CCCCOC(=O)c1ccc(N)cc1
59.9%: double positive events [6]
inactive: percent of DMSO control GFP [1] 101% | GFP response vs DMSO [2] 104% | percent response of DMSO control [3] 110% | GFP response vs DMSO [4] 93.7% | GFP response, % of DMSO [5] 105% | vesicle binding response [6] 183% | inhibition [7] -15.8% | superoxide response (% of plate) [8] 91.1% | aptamer binding inhibition [9] -3% | response [10] -7.71% | inhibition [11] 53.1% | response [12] -4.52% | binding (% of control) [13] 99.4% | efflux inhibition (fraction of control) [14] -0.03 | inhibition [15] -2% | differentiation response [16] -7.5%

CC1CC(OC(=O)C(O)c2ccccc2)CC(C)(C)N1C (stereo not drawn)
57.9%: double positive events [6]
inactive: percent of DMSO control GFP [1] 94.4% | GFP response vs DMSO [2] 112% | percent response of DMSO control [3] 94.8% | GFP response vs DMSO [4] 111% | GFP response, % of DMSO [5] 97.5% | vesicle binding response [6] 217% | inhibition [7] -8.62% | superoxide response (% of plate) [8] 99.3% | aptamer binding inhibition [9] 0% | response [10] 0.13% | inhibition [11] -13.2% | response [12] 7.51% | binding (% of control) [13] 103% | efflux inhibition (fraction of control) [14] -0.03 | inhibition [15] 5% | differentiation response [16] -18.4%

O=C(c1cccc2ccccc12)C1CCCN(C(=O)CCN2CCCO2)C1 (stereo not drawn)
inactive: percent of DMSO control GFP [1] 104% | GFP response vs DMSO [2] 98.3% | percent response of DMSO control [3] 109% | GFP response vs DMSO [4] 105% | GFP response, % of DMSO [5] 106% | vesicle binding response [6] 377% | inhibition [7] 7.85% | superoxide response (% of plate) [8] 90.5% | aptamer binding inhibition [9] 0% | response [10] -9.24% | inhibition [11] -0.89% | response [12] 2.67% | binding (% of control) [13] 96.4% | efflux inhibition (fraction of control) [14] -0.32 | inhibition [15] 4% | differentiation response [16] -0.73%
62.4%: double positive events [6]

NNC(=O)c1cc(O)c(O)c(O)c1
59%: double positive events [6]
inactive: percent of DMSO control GFP [1] 105% | GFP response vs DMSO [2] 88.8% | percent response of DMSO control [3] 114% | GFP response vs DMSO [4] 96% | GFP response, % of DMSO [5] 106% | vesicle binding response [6] 149% | inhibition [7] -1.49% | superoxide response (% of plate) [8] 93.7% | aptamer binding inhibition [9] 4% | response [10] -4.68% | inhibition [11] 12% | response [12] 1.02% | binding (% of control) [13] 91.2% | efflux inhibition (fraction of control) [14] -0.1 | inhibition [15] 5% | differentiation response [16] -2.69%

CCOC(=O)c1ncn2c1CN(C)C(=O)c1cc(F)ccc1-2
inactive: percent of DMSO control GFP [1] 101% | GFP response vs DMSO [2] 96.6% | percent response of DMSO control [3] 96.5% | GFP response vs DMSO [4] 107% | GFP response, % of DMSO [5] 105% | vesicle binding response [6] 200% | inhibition [7] 8.29% | superoxide response (% of plate) [8] 115% | aptamer binding inhibition [9] 1% | response [10] 3.78% | inhibition [11] -0.66% | response [12] 2.2% | binding (% of control) [13] 97.7% | efflux inhibition (fraction of control) [14] -0.025 | inhibition [15] 0% | differentiation response [16] 7.13%
58.4%: double positive events [6]
